CYP2C19 inhib – inhibitors of human CYP2C19; 21% of 96,000 active; CYP2C19 Supersomes, luciferin-H EGE luminescence, 30 min; P33261; inhibition, % at 5 µM;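 active means CYP2C19 inhibition above a set limit at 5 µM in the primary screen, cut at about 50% in these data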;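 further: plate controls were negative control wells for no effect and 2.5 mM tranylcypromine positive control for full effect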
Target sequence (P33261 whole entry, looked up): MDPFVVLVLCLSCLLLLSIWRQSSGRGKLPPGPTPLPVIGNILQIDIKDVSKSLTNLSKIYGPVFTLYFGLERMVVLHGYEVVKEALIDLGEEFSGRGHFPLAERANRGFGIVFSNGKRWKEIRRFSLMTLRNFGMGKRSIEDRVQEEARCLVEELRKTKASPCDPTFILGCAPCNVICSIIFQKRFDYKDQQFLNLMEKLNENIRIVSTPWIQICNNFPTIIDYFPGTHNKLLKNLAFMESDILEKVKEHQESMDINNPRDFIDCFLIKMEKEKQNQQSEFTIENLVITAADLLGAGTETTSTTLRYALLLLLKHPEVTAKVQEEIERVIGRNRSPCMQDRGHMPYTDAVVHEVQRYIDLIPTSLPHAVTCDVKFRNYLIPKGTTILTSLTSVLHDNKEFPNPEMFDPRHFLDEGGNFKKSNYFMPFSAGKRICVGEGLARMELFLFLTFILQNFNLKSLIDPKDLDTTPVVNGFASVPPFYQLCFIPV
CYP2C19 activ – activators of human cytochrome P450 2C19 | AID 1025 | activation factor at 5 µM | 96,000 tested, under 10 active | recombinant CYP2C19, luciferin-H EGE luminescence; active compounds read high; 0 = fully inhibited enzyme, 1 = untreated enzyme;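 active means activation factor of at least 2 at 5 µM in the primary screen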;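 further: 0 = wells with 2.5 mM tranylcypromine and 1 = vehicle-only wells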
CYP2C9 activ – activators of human CYP2C9; 1.4% of 96,000 active; AID 1024; activation factor at 5 µM; recombinant CYP2C9, luciferin-H conversion, luminescence; active compounds read high; factor 1 = untreated enzyme, 0 = blocked;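 active means activation factor of 2 or more for CYP2C9 at a 5 µM dose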;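 further: 0 = sulfaphenazole-blocked wells and 1 = vehicle-only wells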
CYP2C9 inh – blocks human cytochrome P450 2C9 | P11712 | CYP2C9 Supersomes, luciferin-H conversion, luminescence | inhibition, % at 5 µM | 20% of 96,000 active;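 active means blocking of liver enzyme CYP2C9 beyond about 50% at 5 µM, limit read from the data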
Cav32 inh – blocks human Cav3.2 T-type calcium channel. Cav3.2-expressing cells, Fluo-4 calcium fluorescence FDSS; active compounds read low. AID 449739. B-score at 10 µM. O95180. 4% of 100,000 active;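 active means single-dose well whose peak fluorescence ratio is a statistical outlier from its plate by either plate-standardised score or position-corrected B-score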
Starred values were filed as active, the others as inactive; · = no result given. Shown are actives, neighbours in structure and some others; about 27% of the full set was active somewhere.

SMILES	CYP2C19 inhib	CYP2C19 activ	CYP2C9 activ	CYP2C9 inh	Cav32 inh
CCN(CC)CC(O)COc1ccccc1C(=O)CCc1ccccc1 (stereo not drawn)	59.5*	0.4	0.7	28.5	0.533
O=C(CCc1nc2ccccc2[nH]1)Nc1ccccc1	62.3*	0.4	0.7	32.8	-0.281
CCCOc1ccc2oc(=O)c3c(c2c1)CCCN3C(=O)CN1CCc2ccccc2C1	88.8*	0.1	0.4	63.9*	-0.569
O=C(Nc1ccc(Cl)c(-c2nc3ccccc3[nH]2)c1)c1cccnc1	59.8*	0.4	0.2	83.3*	0.631
Cc1oc2c(C)c(O)ccc2c(=O)c1-c1ccc2ccccc2n1	-13.3	1.1	0.8	15.1	0.848
CCCCC1CCC(C(=O)Nc2ccc(S(=O)(=O)Nc3nccs3)cc2)CC1 (stereo not drawn)	-7.6	1.1	0.8	22.3	0.485
CCOc1ccccc1-n1c(SCC(=O)NC(C)(C)C)nnc1-c1ccoc1C	40.0	0.6	0.6	35.5	-0.475
CC(C)Cc1ccc(C(C)C(=O)OCC(=O)c2c[nH]c3ccccc23)cc1 (stereo not drawn)	12.2	0.9	0.6	39.8	-0.559
CS(=O)(=O)N(CC(=O)Nc1ccc(C(N)=O)cc1)C1CCCCC1	8.3	0.9	0.8	17.0	1.51
O=C(O)C1CCCCC1C(=O)Nc1ccccc1Cl (stereo not drawn)	63.8*	0.4	0.5	46.4	-1.5
Cc1nc(N2CCN(Cc3ccccc3)CC2)[nH]c(=O)c1C	-10.4	1.1	1	-2.4	2.64
Cc1ccc(C(C)C)c(OC(=O)/C=C/c2ccccc2)c1	-3.8	1	0.8	21.8	0.828
CCOC(=O)N1CCN(C(=O)CN(C2CCCCC2)S(=O)(=O)c2ccc(Cl)cc2)CC1	16.3	0.8	0.8	22.2	-1.07
O=C(CSc1ncn[nH]1)N1CCN(S(=O)(=O)c2ccccc2)CC1	48.6	0.5	0.6	41.8	0.295
O=C(NCC(c1cccnc1)N1CCN(c2ccccc2F)CC1)c1ccco1 (stereo not drawn)	32.4	0.7	0.7	28.8	-0.518
CCOC(=O)C1CCCN(C(=O)C2CCCN(S(=O)(=O)c3ccc4c(c3)oc(=O)n4C)C2)C1 (stereo not drawn)	28.0	0.7	0.2	80.6*	-0.0237
O=C(O)C1CSCN1S(=O)(=O)c1cccc2nsnc12 (stereo not drawn)	4.8	1	1.3	-27.9	-1.64
Cc1cc(/C=N/n2cnnc2)c(C)n1-c1ccc(OCc2ccc(Cl)cc2)cc1	0.0	1	1	-3.5	0.155
O=C(Nc1cccc(C(F)(F)F)c1)C1CCCN1S(=O)(=O)c1cccc2cccnc12 (stereo not drawn)	46.8	0.5	0.5	47.9	-3.21
COc1ccccc1/C=C/C(=O)c1c2c(c(C)[nH]c1=O)CCCC2	22.7	0.8	2.3*	-127.7	-0.00574
c1ccc2c(c1)OCC(c1nn3c(Cn4nnc5ccccc54)nnc3s1)O2 (stereo not drawn)	34.8	0.7	0.7	34.5	-0.0932
CN1CCN(S(=O)(=O)c2ccc(Br)s2)CC1	9.4	0.9	1	3.5	-0.0389
Cc1cccc(NC(=O)C23CCC(C)(C2Br)C3(C)C)c1 (stereo not drawn)	8.0	0.9	0.9	10.9	-5.42*
Cc1ccc2nc(SCC(=O)NC(=O)NCc3ccco3)[nH]c2c1	80.3*	0.2	0.3	71.4*	-3.58
COC(=O)c1cc(COc2ccc3c(c2)oc(=O)c2ccccc23)c(C)o1	51.9*	0.5	0.5	49.4	-0.427
SMILES	CYP2C19 inhib	CYP2C19 activ	CYP2C9 activ	CYP2C9 inh	Cav32 inh
COc1ccc(C)cc1S(=O)(=O)N(CC(=O)NCc1ccc(Cl)cc1)Cc1ccccc1	72.1*	0.3	0.1	89.4*	-3.31
CCNS(=O)(=O)c1c(C)cc(N2CCCC2=O)cc1C	24.4	0.8	0.5	49.9	-0.378
CC(C)(C)OC(=O)NCCCCCNC(=O)c1[nH]cnc1C(=O)N[C@@H](CCCCNC(=O)OC(C)(C)C)C(=O)OC(C)(C)C	·	·	·	·	-2.66*
COCCCNC(=O)C1CCCN(C(=O)Nc2ccc(OC)cc2)C1 (stereo not drawn)	-7.3	1.1	0.9	8.5	-0.122
Cc1ccc(S(=O)(=O)N(CC(=O)Nc2cccc([N+](=O)[O-])c2)C2CCCCC2)cc1	19.1	0.8	0.1	92.0*	0.0269
CC(Sc1nnc2c(n1)C1(C)CCC2C1(C)C)C(=O)Nc1ccccc1 (stereo not drawn)	12.3	0.9	0.6	44.3	0.507
CCOC(=O)C(Sc1n[nH]c(N)n1)c1ccccc1 (stereo not drawn)	16.6	0.8	0.8	18.8	-0.0141
C=C(C)C(=O)Nc1cccc(C2=NOC3(C2)C[C@@H](C(N)=O)N(C(=O)[C@H]2CCC(=O)N2)C3)c1 (stereo partly drawn)	·	·	·	·	0.0107
O=c1cc(Nc2ccc3c(c2)OCCO3)[nH]c(=O)n1Cc1ccc(F)cc1	·	·	·	·	-3.91*
C=CCn1c(NCc2ccc3c(c2)OCO3)nc2ccccc21	94.7*	0.1	0.3	72.6*	-2.02
COC(=O)C(Sc1nc(C)cc(C)c1C#N)c1ccccc1 (stereo not drawn)	53.9*	0.5	0.5	46.1	-1.37
O=C(O)C1CCCN(S(=O)(=O)c2ccc(Br)cc2)C1 (stereo not drawn)	-12.6	1.1	1.2	-22.6	0.0475
O=C(NCc1ccc(F)cc1)C1CCN(S(=O)(=O)N2CCC3(CC2)OCCO3)CC1	1.7	1	0.8	24.7	·
CCn1c(SCC(=O)Nc2ccc3c(c2)c2ccccc2n3CC)nnc1-c1ccco1	85.0*	0.2	0.7	28.1	·
O=C(CNS(=O)(=O)c1cccc2nonc12)NCc1ccc(F)cc1	52.9*	0.5	0.5	49.0	-0.0363
Cc1noc(C)c1COc1ccc(C(=O)OC(C)C(=O)Nc2ccc(N3CCOCC3)cc2)cc1 (stereo not drawn)	8.8	0.9	0.8	18.7	1.12
Cc1cc(NC(=O)CC(CN(C)S(=O)(=O)c2ccccc2)c2ccccc2)no1 (stereo not drawn)	88.4*	0.1	0.5	46.2	-2.19
c1cnc(NC2CCCCCC2)nc1	-14.6	1.1	1.1	-8.8	0.521
Cn1ccs/c1=N\S(=O)(=O)c1ccc(F)cc1	32.7	0.7	1.6	-61.7	0.868
COc1cccc2cc(-c3nnc(SCC(=O)NCc4ccccc4)n3C)oc12	14.0	0.9	0.7	28.1	-0.407
CCOC(=O)C1CCCN(S(=O)(=O)c2ccc(OC)cc2)C1 (stereo not drawn)	96.4*	0	2.4*	-141.8	-0.029
COc1ccccc1N1CCN(C(=O)CCn2c(=O)[nH]c3ccsc3c2=O)CC1	3.2	1	0.9	12.4	-0.041
CCCCOC(=O)CSC1=C(C#N)C(c2ccccc2OC)C(C#N)C(=O)N1 (stereo not drawn)	63.5*	0.4	0.5	54.7*	-0.955
Cc1nnc(SCCC(=O)Nc2ccc(F)cc2)s1	16.8	0.8	1	-1.1	1.44

High-throughput results from PubChem.
